# The campaign covered roughly 420,000 compounds. About 64,000 (15%) were called active. Inconclusive results (about 27%) are left out. These entries were drawn from the full list. Unmarked numbers belong to inactive results. The call rests on the fitted dose curve; in most records, active means well fitted inhibition curve with a large enough effect; inconclusive means small, poorly fitted or top-dose-only effect; inactive means flat fitted curve, though single readings scatter.
# Experiment: qHTS for Inhibitors of human tyrosyl-DNA phosphodiesterase 1 (TDP1): qHTS in cells in absence of CPT; further: nearly all actives have a fitted effect of over 55% in size
# Conditions: DT40 Tdp1-/- hTDP1 cells, no CPT, ATP luminescence, 48 h; activity change, negative = growth inhibition: at 46.2 µM (top of the series)
# Method in brief: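 Chicken DT40 Tdp1-/- cells stably complemented with human TDP1 were seeded at 400 cells/well with DMSO in place of 20 nM camptothecin. After compound pinning, cells grew at least 48 hr at 37 °C; viability read by CellTiter-Glo luminescence.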
# On the % scale 0 is the no-effect control and ±100 the full control effect; potency means the concentration at half of the fitted maximal effect.
SMILES,Potency,"activity change, negative = growth inhibition [%]"
COc1ccc(Cl)cc1NC(=O)NCC1CCN(Cc2ccccc2F)CC1,,-0.532
CC(=O)c1c(-c2ccccc2)c2ccccc2[nH]c1=O,,-0.0692
Cc1cccc(Cc2c(C)nc3nc(SCc4ccccc4Cl)nn3c2C)c1,20.6 µM (active),
O=C1CSC2=NCN(c3ccccc3)CN12,,-3.67
Oc1cccc(CCc2ccccn2)c1,,-0.0969
Cc1ncc2c(c1CNS(=O)(=O)N(C)C)CCN(C(=O)c1ccccc1F)C2,,-14.2
OC[C@@H]1CN(Cc2ccc(Cl)cc2)C[C@H](n2cnc3c(NCc4ccncc4)ncnc32)O1,,-16.7
O=c1[nH]n2c(-c3ccccc3)nc(O)c2c2ccccc12,,-0.971
COCC1CCN(C(=O)c2ccc3oc(Cc4ccccc4)nc3c2)C1 (centres undefined),,5.22
CCC(=O)Nc1cccc(NC(=O)c2cccnc2)c1,,7.17
Cc1ccc(NS(=O)(=O)c2ccc(C(=O)NCCCN3CCOCC3)cc2)cc1,,-3.36
CCN1CCN(C(=O)CSc2ccc(C)cc2)CC1,,-13.9
O=C(CCl)Nc1ccc(Sc2ccc(NC(=O)CCl)cc2)cc1,5.17 µM (active),
CC(C)NC(=O)C(=O)NCCCOC(C)C,,-0.626
COc1ccc(CCn2nnnc2C(c2ccccc2)N2CCN(C)CC2)cc1OC (centres undefined),,-10.5
COCCNc1nnc(SCC(=O)NNC(=O)c2ccco2)s1,,6.29
Cc1ccc(O)c(NC(=O)c2cc(-c3ccco3)on2)c1,,-20.7
COc1cc(C(=O)Nn2c(O)c(C3=c4ccccc4=NC3=O)sc2=S)ccc1O,,-4.32
c1ccc(-c2cn3cccnc3n2)cc1,,-1.58
COc1ccc(S(=O)(=O)NC(=O)C2(C)CCN2C(=O)c2ccccc2CCc2ccccc2)cc1 (centres undefined),,4.09
CCC(c1nnnn1Cc1ccco1)N(CCc1ccccc1)Cc1cc2cccc(C)c2[nH]c1=O (centres undefined),29.1 µM (active),
Cc1cc(NS(=O)(=O)c2ccc(NC(=O)c3ccccc3C)cc2)nc(C)n1,,6.45
C[C@H]1CN([C@@H](C)CO)C(=O)CCCn2cc(nn2)CO[C@@H]1CN(C)S(=O)(=O)c1ccccc1C#N,,-18.8
CC1=C(C(=O)OC(C)(C)C)C(c2ccc(Br)cc2)NC(=O)N1CCCC(=O)O (centres undefined),,-1.02
COc1ccccc1CNC(=O)CCn1c(=O)sc2ccccc21,,-9.01
CCOC(=O)c1cc(-c2sc(NC(=O)c3ccccc3)nc2C)n(Cc2ccccc2)n1,18.4 µM (active),
CCc1noc(C)c1C(=O)NNC(=O)c1ccc(F)cc1,,1.49

SMILES,Potency,"activity change, negative = growth inhibition [%]"
COc1ccccc1OCCCn1c(-c2ccc(Cl)cc2)nc2ccccc2c1=O,,6.13
CN(Cc1ccccc1)S(=O)(=O)c1ccc(F)c(C(=O)Nc2cccc(Cl)c2Cl)c1,,-21.5
S=C(NCCc1ccccc1)NCC1CCCO1 (centres undefined),23.1 µM (active),
N#Cc1c(-c2ccccc2)cc(-c2ccccc2)nc1SCC(=O)O,,10.7
Cc1ccc2cccc(O)c2[n+]1[O-],,-8.39
COCCn1c(SCC(=O)Nc2ccccc2F)nc2c(c1=O)SCC2,,-2.31
Cc1ccc(N(CCC(=O)O)S(=O)(=O)c2cccc(C(F)(F)F)c2)cc1,,0.617
C=CCn1c(-c2ccc(Cl)cc2)ccc(C#N)c1=O,,-34.7
Cc1ccc2c(c1)c1c(c(=O)n(-c3ccccc3)c(=O)n1CC(=O)c1ccc(Cl)cc1)n2C,,-11.5
O=C(OCC(=O)N1CCCC1=O)c1cc(S(=O)(=O)N2CCOCC2)ccc1Cl,,-4.83
COc1cccc(/C=N\NC(=O)C2=NNC(=O)C2C)c1O (centres undefined),23.1 µM (active),
Cn1c(-c2ccc(C(F)(F)F)cc2)cc2onc(-c3ccccc3)c2c1=O,,-2.85
CC(=O)c1ccc(OCC(=O)N(C)C2CCS(=O)(=O)C2)cc1 (centres undefined),,-0.124
CCC1(C)Cc2c(sc3nc(SC)[nH]c(=O)c23)CO1 (centres undefined),,-2.82
CSc1ncc(C(=O)NCCCc2ccccc2)c(C)n1,,-19.9
CCc1cccc(NC(=O)c2cc(-c3ccccc3)n[nH]2)c1,,-13.6
COc1ccc(/C=C/C(=O)c2cc(Br)ccc(=O)c2O)cc1,20.6 µM (active),
CC(=O)OCC(=O)[C@@]1(O)CCC2C3CCC4=CC(=O)CC[C@@]4(C)[C@]3(F)C(O)C[C@]21C (some centres undefined),,-2.28
CCOc1cc(/C=N/NC(=O)c2c(C)nc3ccc(Cl)cn23)ccc1O,8.2 µM (active),
CCOc1ccc(-n2c(SCC(N)=O)nnc2-c2ccco2)cc1,,-102
CC(C)c1ccc(NC(=O)C2CCCN(S(=O)(=O)c3cccnc3)C2)cc1 (centres undefined),7.31 µM (active),
O=C(NCCC1=CCCCC1)c1ccc(Cl)c([N+](=O)[O-])c1,16.4 µM (active),
Cc1cc(C(=O)COc2ccc(Br)cc2F)c(C)n1C1CC1,3.26 µM (active),
CCc1ccc[n+](-c2nc([O-])sc2C=O)c1,,1.39
Cc1ccc(-c2nnc(CN3CCN(C)CC3)o2)cc1,,-10.4
CCc1ccccc1NC(=O)c1ccc(F)c(S(=O)(=O)NC2CCCCCC2)c1,,-7.92
COc1ccccc1NC(=O)C1=C(C)Nc2nc3ccccc3n2C1c1cccs1 (centres undefined),3.26 µM (active),

# — PubChem BioAssay AID686978 (National Center for Advancing Translational Sciences (NCATS), 2013)
